Read-out in test [1]: TIMP metallopeptidase inhibitor 2 (TIMP2), TIMP2 (gene 7077)
The test can be described thus: BSK_KF3CT_TIMP2: BioMAP Diversity Plus: KF3CT Assay for TIMP metallopeptidase inhibitor 2 (TIMP2) Biomarker Activity (AID 2283071). The settings on record: primary human keratinocytes with fibroblasts; actives raise or lower the signal. A digest of the protocol: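 TIMP-2 measured by ELISA at 24 h in human keratinocyte/fibroblast primary co-cultures exposed to chemicals. Both increases and decreases were fitted against DMSO. Parallel cultures were stained with SRB for total protein as an overt-cytotoxicity check.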

Read-out in test [2]: Transforming growth factor beta 1 (TGFb1), TGFB1 (gene 7040)
The test can be described thus: BSK_KF3CT_TGFb1: BioMAP Diversity Plus: KF3CT Assay for Transforming growth factor beta 1 (TGFb1) Biomarker Activity (AID 2283072). The settings on record: primary human keratinocytes with fibroblasts; actives raise or lower the signal. The method, boiled down:
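ELISA quantifies TGF-b1 at 24 h post-dose in a primary human skin co-culture of keratinocytes and fibroblasts, with gain or loss judged against DMSO. Parallel SRB total-protein staining flags overt cytotoxicity.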

Read-out in test [3]: C-C motif chemokine 2 (Homo sapiens) (UniProt P13500)
The test can be described thus: BSK_KF3CT_MCP1: BioMAP Diversity Plus: KF3CT Assay for Monocyte Chemoattractant Protein 1 (MCP1/CCL2) Biomarker Activity (AID 2283073). The following applies: primary human keratinocytes with fibroblasts; actives raise or lower the signal. The method, boiled down:
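Human keratinocyte–foreskin fibroblast co-culture; MCP-1 measured by ELISA 24 h after dosing. Bidirectional fit vs DMSO; cytotoxicity tracked by SRB total protein in parallel cultures.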

Read-out in test [4]: Matrix Metallopeptidase 9 (MMP9), MMP9 (gene 4318)
The test can be described thus: BSK_KF3CT_MMP9: BioMAP Diversity Plus: KF3CT Assay for Matrix Metallopeptidase 9 (MMP9) Biomarker Activity (AID 2283074).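 On AC50: MMP9 protein level quantified by ELISA in the co-culture.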 The following applies: primary human keratinocytes with fibroblasts; actives raise or lower the signal. The method, boiled down:
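Values come from bidirectional fitting relative to DMSO of MMP-9 levels, which were measured by ELISA. Measurements were taken 24 h after chemical dosing of a keratinocyte and foreskin fibroblast co-culture.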

Read-out in test [5]: urokinase plasminogen activator (uPA), PLAU (gene 5328)
The test can be described thus: BSK_KF3CT_uPA: BioMAP Diversity Plus: KF3CT Assay for urokinase plasminogen activator (uPA) Biomarker Activity (AID 2283075). The following applies: primary human keratinocytes with fibroblasts; actives raise or lower the signal. The method, boiled down:
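Values derive from bidirectional fitting against DMSO controls. Keratinocyte/foreskin fibroblast co-cultures received chemical; 24 h later uPA was detected by ELISA, with SRB total-protein staining in parallel wells for overt cytotoxicity.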

Read-out in test [6]: CD40, CD40 (gene 958)
The test can be described thus: BSK_LPS_CD40: BioMAP Diversity Plus: LPS Assay for CD40 Biomarker Activity (AID 2283076). The following applies: primary human HUVEC with PBMC; actives raise or lower the signal. The method, boiled down: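 HUVEC plus PBMC co-culture stimulated with LPS; CD40 quantified by ELISA 24 h after compound dosing. Fitting was bidirectional relative to DMSO. SRB staining of parallel cultures flagged overt cytotoxicity.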

Read-out in test [7]: E-selectin (Homo sapiens) (UniProt P16581)
The test can be described thus: BSK_LPS_Eselectin: BioMAP Diversity Plus: LPS Assay for Eselectin Biomarker Activity (AID 2283077). The following applies: primary human HUVEC with PBMC; actives raise or lower the signal. The method, boiled down: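 Human umbilical vein endothelial cells co-cultured with PBMC under LPS stimulation; cell-surface E-selectin measured by ELISA 24 h after dosing. Change in either direction versus DMSO, with SRB total-protein staining in parallel cultures for cytotoxicity.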

Read-out in test [8]: Interleukin-8 (IL8), CXCL8 (gene 3576)
The test can be described thus: BSK_LPS_IL8: BioMAP Diversity Plus: LPS Assay for Interleukin-8 (IL8) Biomarker Activity (AID 2283078). The following applies: primary human HUVEC with PBMC; actives raise or lower the signal. The method, boiled down:
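Human umbilical vein endothelial cells co-cultured with PBMC, LPS-stimulated, exposed to compound for 24 h. IL-8 quantified by ELISA; fitted in both directions against DMSO, with SRB total-protein staining of parallel cultures for cytotoxicity.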

Test [9] is described as follows: BSK_LPS_SRB: Viability Assessment in the BioMAP Diversity Plus: LPS Assay (AID 2283079).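 Further: total protein by sulforhodamine B absorbance as a cytotoxicity measure; measured one day after compound addition; fitted in both directions against DMSO so loss or gain of signal counts.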 The following applies: primary human HUVEC with PBMC. The method, boiled down:
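Co-culture of human umbilical vein endothelial cells and PBMC, read 24 h after dosing. Total protein by 0.1% SRB staining after 10% TCA fixation, absorbance at 560 nm; bidirectional fit against DMSO.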

Read-out in test [10]: Interleukin-1 alpha (IL1a), IL1A (gene 3552)
The test can be described thus: BSK_LPS_IL1a: BioMAP Diversity Plus: LPS Assay for Interleukin-1 alpha (IL1a) Biomarker Activity (AID 2283080). The following applies: primary human HUVEC with PBMC; actives raise or lower the signal. A digest of the protocol:
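Human umbilical vein endothelial cells co-cultured with PBMC and stimulated with LPS; IL-1a measured by ELISA 24 h after dosing. Bidirectional fitting against DMSO; cytotoxicity checked by SRB staining in parallel cultures.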

Activity calls are given as the source filed them. How the source made its calls: active means hit-call score of the fitted dose curve at least 0.9, where 1 is the maximum; inactive means score below 0.9.

From PubChem BioAssay (EPA / NIEHS) come the findings set out here.

Sequence of E-selectin (Homo sapiens) (P16581 whole entry, looked up): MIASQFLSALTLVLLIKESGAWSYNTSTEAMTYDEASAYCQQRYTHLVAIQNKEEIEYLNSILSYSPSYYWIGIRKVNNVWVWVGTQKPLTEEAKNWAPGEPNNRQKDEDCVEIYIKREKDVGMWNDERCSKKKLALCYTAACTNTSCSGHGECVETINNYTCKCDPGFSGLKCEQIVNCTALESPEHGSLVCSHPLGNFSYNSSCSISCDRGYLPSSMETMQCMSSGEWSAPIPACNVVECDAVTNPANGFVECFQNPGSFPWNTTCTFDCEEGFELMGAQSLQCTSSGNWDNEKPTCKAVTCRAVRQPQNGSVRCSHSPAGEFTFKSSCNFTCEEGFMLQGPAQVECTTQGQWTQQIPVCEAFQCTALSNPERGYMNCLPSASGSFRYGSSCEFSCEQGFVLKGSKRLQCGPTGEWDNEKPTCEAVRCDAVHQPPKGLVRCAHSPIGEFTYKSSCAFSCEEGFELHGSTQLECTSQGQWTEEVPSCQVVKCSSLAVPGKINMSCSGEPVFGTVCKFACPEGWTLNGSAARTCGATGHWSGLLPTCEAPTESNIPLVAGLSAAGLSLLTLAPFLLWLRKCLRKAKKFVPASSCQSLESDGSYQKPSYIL

`N#Cc1cccnc1`: the outcome in test [1], in test [2], in test [3], in test [4], in test [5] and in test [6] was inactive. In addition, the result in test [7], in test [8], in test [9] and in [10] was inactive.

With `Oc1cc(Cl)c(Cl)cc1Cl`, the result in test [1], in test [2], in test [4] and in [5] was inactive. For the same compound, the AC50 in [3] is 20 µM (active); in test [6], 14.1 µM (active); in [7], 34.1 µM (active); in test [8] it was 32.3 µM (active); in test [9], 25.7 µM (active); in test [10] it was 32.6 µM (active).

Consider `COc1ccccc1N`, for which the result in [1], in test [2], in test [3], in [4], in [5] and in test [6] was inactive. Moreover, the outcome in test [7], in [8], in [9] and in [10] was inactive.

With `CCOC(=O)CCN(SN(C)C(=O)Oc1cccc2c1OC(C)(C)C2)C(C)C`, the result in [1], in test [2], in test [3], in [4], in test [5] and in [6] was inactive. Further, the result in test [7], in test [8], in test [9] and in [10] was inactive.

In the case of `O=S(=O)(C(Cl)(Cl)Cl)C(Cl)(Cl)Cl`, the AC50 in [1] is 2.25 µM (active); in test [3], 2.37 µM (active); in test [4], 2.22 µM (active); in test [5], 3.52 µM (active); in test [6] it was 1.51 µM (active); in test [7] it was 2.4 µM (active). For the same compound, the AC50 in test [8] is 2.88 µM (active); in test [9] it was 5.31 µM (active); in [10], 1.6 µM (active). Moreover, in test [2], the outcome was inactive.

In the case of `Cc1cccc(OP(=O)(Oc2cccc(C)c2)Oc2cccc(C)c2)c1`, the outcome in test [1], in test [2], in [3], in test [5], in test [6] and in [7] was inactive. Moreover, the outcome in test [8], in [9] and in test [10] was inactive. Moreover, in test [4], the concentration at half-maximal activity (AC50) was 20.3 µM (active).

For `O=[N+]([O-])c1ccc(Nc2ccccc2)cc1`, the outcome in [1], in [2], in test [3], in [4], in test [5] and in [6] was inactive. Moreover, the outcome in test [7], in test [8], in [9] and in [10] was inactive.

For the compound `O=C1C=CC(=O)c2ccccc21`, the AC50 was 1.67 µM (active) in test [1]; 1.81 µM (active) in test [2]; 3.45 µM (active) in test [3]; 5.16 µM (active) in test [4]; 2.86 µM (active) in test [5]; 1.37 µM (active) in test [6]. Further, the AC50 was 1.44 µM (active) in test [7], 1.37 µM (active) in test [8], 5.33 µM (active) in test [9] and 1.07 µM (active) in test [10].

With `Cc1ccccc1OP(=O)(Oc1ccccc1)Oc1ccccc1`, the AC50 in [1] is 14.4 µM (active); in [2], 0.016 µM (active); in test [4], 8.99 µM (active); in test [6] it was 15.7 µM (active); in test [7] it was 29.2 µM (active); in test [9], 20 µM (active). Also, the AC50 in test [10] is 28.1 µM (active). The outcome in test [3], in test [5] and in test [8] was inactive.

Take `O=C(CCl)NCO`: the result in test [1], in [2], in [3], in test [4], in [5] and in test [6] was inactive. The result in [7], in test [9] and in test [10] was inactive. In addition, in test [8], the AC50 is 0.0625 µM (active).

By AC50 is commonly meant the midpoint of the concentration-response curve, whichever way the signal moves.
